Values joined by “and” are separate entries in the source; they are usually repeats but may differ in a detail not shown here. Equal values may be shown once. The whole screen tested about 5,500 compounds, of which about 2,000 (36%) were called active. About 18% were inconclusive and are not listed. Rule as the data show it: active = normalized growth mostly below about 0.91 (no sharp cut-off); inconclusive = no clear call, values can overlap the other calls; inactive = mostly above about 0.92. The list shows a part of the results.
Test: chemical genetic growth profiling, strain panel (AID 1159580);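 also: tested at 20 µM; growth read once vehicle control cultures reached saturation at 30 °C; 1 = growth at the plate median or of vehicle wells; lower values mean less growth of the strain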
Conditions: S. cerevisiae deletion strains, growth OD

Measured: normalized growth

CC1=CC(=O)c2ccccc2C1=O
active: locus YAL013W, strain DEP1, hits give low values 0.0548 | locus YAL026C, strain drs2, hits give low values 0.903 | locus YBR009C, strain hhf1, hits give low values 0.757 | locus YBR021W, strain FUR4, hits give low values 0.0857 | locus YBR229C, strain ROT2, hits give low values 0.076 | locus YCL011C, strain gbp2, hits give low values 0.864 | locus YCL029C, strain bik1, hits give low values 0.0624 | locus YDL035C, strain GPR1, hits give low values 0.0512 | locus YDL074C, strain BRE1, hits give low values 0.108 | locus YDL101C, strain DUN1, hits give low values 0.0567 | locus YDL134C, strain PPH21, hits give low values 0.046 | locus YDL185W, strain tfp1, hits give low values 0.0717 | locus YDL192W, strain arf1, hits give low values 0.0585 | locus YDR101C, strain arx1, hits give low values 0.0639 | locus YDR150W, strain NUM1, hits give low values 0.0617 | locus YDR162C, strain NBP2, hits give low values 0.054 | locus YDR195W, strain ref2 1.3 [resistant] | locus YDR318W, strain mcm21, hits give low values 0.0603 | locus YDR388W, hits give low values 0.0538 | locus YDR392W, strain spt3, hits give low values 0.539 | locus YDR502C, strain sam2, hits give low values 0.059 | locus YEL061C, strain CIN8, hits give low values 0.0492 | locus YER110C, hits give low values 0.0711 | locus YER155C, strain BEM2, hits give low values 0.076 | locus YER167W, strain BCK2, hits give low values 0.0494 | locus YGL078C, strain dbp3, hits give low values 0.294 | locus YGL086W, strain mad1, hits give low values 0.0543 | locus YGL240W, strain doc1, hits give low values 0.871 | locus YGL248W, strain PDE1, hits give low values 0.0439 | locus YGL253W, strain hxk2, hits give low values 0.887 | locus YGR078C, strain PAC10, hits give low values 0.0487 | locus YGR135W, strain pre9, hits give low values 0.0619 | locus YGR229C, strain SMI1, hits give low values 0.0566 | locus YGR252W, strain gcn5, hits give low values 0.168 | locus YHR013C, strain ard1, hits give low values 1.17 [resistant] | locus YHR030C, strain SLT2, hits give low values 0.0463 and 0.306 | locus YHR079C, strain IRE1 (second series), hits give low values 0.0572 | locus YHR079C, strain IRE1, hits give low values 0.291 | locus YHR094C, strain hxt1, hits give low values 0.0585 | locus YHR129C, strain ARP1, hits give low values 0.058 | locus YHR142W, strain chs7, hits give low values 0.838 | locus YHR200W, strain rpn10, hits give low values 0.0601 | locus YIL066C, strain RNR3, hits give low values 0.0506 | locus YIL073C, strain SPO22, hits give low values 0.117 | locus YIL125W, strain kgd1, hits give low values 0.419 | locus YIR030C, strain dcg1, hits give low values 0.0593 | locus YJL095W, strain BCK1, hits give low values 0.0528 and 0.292 | locus YJL134W, strain LCB3, hits give low values 0.0458 | locus YJL166W, strain qcr8, hits give low values 0.639 | locus YJL168C, strain set2, hits give low values 0.0804 | locus YJL187C, strain SWE1 (second series), hits give low values 0.0592 | locus YJR043C, strain POL32, hits give low values 0.0645 | locus YJR066W, strain TOR1, hits give low values 0.368
inactive: locus YAL021C, strain ccr4, hits give low values 1.02 | locus YAL030W, strain snc1, hits give low values 1.02 | locus YBL061C, strain skt5, hits give low values 1.03 | locus YBR023C, strain chs3, hits give low values 0.999 | locus YBR171W, strain sec66, hits give low values 1.03 | locus YBR231C, strain swc5, hits give low values 0.955 | locus YBR279W, strain paf1, hits give low values 0.971 | locus YCL016C, strain dcc1, hits give low values 0.933 | locus YCL061C, strain MRC1, hits give low values 0.932 | locus YCL069W, strain vba3, hits give low values 0.967 | locus YCR088W, strain abp1, hits give low values 1.03 | locus YDL005C, strain med2, hits give low values 1.03 | locus YDL040C, strain nat1, hits give low values 1.03 | locus YDR001C, strain nth1, hits give low values 1.04 | locus YDR069C, strain doa4, hits give low values 1.03 | locus YDR137W, strain rgp1, hits give low values 0.916 | locus YDR159W, strain sac3, hits give low values 0.983 | locus YDR297W, strain sur2, hits give low values 0.988 | locus YDR334W, strain swr1, hits give low values 1.01 | locus YDR335W, strain msn5, hits give low values 1.01 | locus YEL003W, strain gim4, hits give low values 0.938 | locus YEL037C, strain rad23, hits give low values 0.994 | locus YEL061C, strain CIN8 (second series), hits give low values 1.02 | locus YER015W, strain faa2, hits give low values 0.971 | locus YER016W, strain bim1, hits give low values 1.02 | locus YER111C, strain swi4, hits give low values 1.02 | locus YER155C, strain BEM2 (second series), hits give low values 0.993 | locus YFR010W, strain ubp6, hits give low values 0.989 | locus YGL167C, strain pmr1, hits give low values 1.04 | locus YGL173C, strain kem1, hits give low values 0.987 | locus YGL227W, strain vid30, hits give low values 0.974 | locus YHR027C, strain rpn1, hits give low values 0.997 | locus YJL092W, strain hpr5, hits give low values 1.02 | locus YJL095W, strain BCK1 (second series), hits give low values 1.02 | locus YJL115W, strain asf1, hits give low values 1.03 | locus YJL129C, strain trk1, hits give low values 1.02 | locus YJL154C, strain vps35, hits give low values 1.03 | locus YJL164C, strain tpk1, hits give low values 0.934

From PubChem BioAssay AID1159580 (chemical genetic matrix, 2015)
